Potency and activation data for 15 molecules are collected here from PubChem BioAssay (Tox21).

“And” between values parts separate entries of the source, which are not always exact repeats. Equal entries are not always repeated. More than one record can exist for a structure, and the calls need not agree. The source made the active and inactive calls. Unless noted, the call rests on the fitted dose curve; in most records, active means well fitted curve in the direction sought with a large enough effect in the repeat runs; inconclusive means weak or mixed curves; inactive means no such curve, though single readings can be large; an effect the other way counts as inactive or inconclusive.

A short description of experiment [1]: qHTS assay to identify small molecule antagonists of the glucocorticoid receptor (GR) signaling pathway - cell viability counter screen (AID 720693). Further: nearly all actives have a fitted effect of over 55% in size. Further: potency means the concentration at half of the fitted maximal effect.
Experiment [2] in a line: qHTS assay for identifying genotoxic compounds that show differential cytotoxicity against isogenic chicken DT40 cell lines with known DNA damage response pathways - wild type cell line (AID 743012). Further: nearly all actives have a fitted effect of over 60% in size. Further: potency means the concentration at half of the fitted maximal effect. In a few lines:
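Viability by ATP luminescence (CellTiter-Glo, 30 min RT) after 40 h compound treatment at 37 C/5% CO2, using 300 parental DNA repair-proficient DT40 cells per well.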
A general note: Quantitative high-throughput screening tests each substance at several concentrations.

Experiment [3] is described as follows: qHTS assay for identifying genotoxic compounds that show differential cytotoxicity against isogenic chicken DT40 cell lines with known DNA damage response pathways - Rev3 mutant cell line (AID 743014). Further: nearly all actives have a fitted effect of over 55% in size. Further: potency means the concentration at half of the fitted maximal effect.
A short description of experiment [4]: qHTS assay for identifying genotoxic compounds that show differential cytotoxicity against isogenic chicken DT40 cell lines with known DNA damage response pathways - Rad54/Ku70 mutant cell line (AID 743015). Further: nearly all actives have a fitted effect of over 60% in size. Further: potency means the concentration at half of the fitted maximal effect.
Experiment [5] in a line: qHTS assay to identify small molecule antagonists of the androgen receptor (AR) signaling pathway - cell viability counter screen (AID 743033; further: nearly all actives have a fitted effect of over 45% in size; further: potency means the concentration at half of the fitted maximal effect).
Experiment [6] in a line: qHTS assay to identify small molecule antagonists of the androgen receptor (AR) signaling pathway using the MDA cell line - cell viability counter screen (AID 743041; further: nearly all actives have a fitted effect of over 45% in size; further: potency means the concentration at half of the fitted maximal effect). The method in brief: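 Viability read by CellTiter-Fluor fluorescence in the same wells as the antagonist screen, added after 15.5 h of a 16 h, 37C exposure. Human breast carcinoma MDA-kb2 AR-luc cells, compounds co-dosed with agonist R1881.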

Experiment [7] in a line: qHTS assay to identify small molecule antagonists of the thyroid receptor (TR) signaling pathway - cell viability counter screen (AID 743064). Further: nearly all actives have a fitted effect of over 50% in size. Further: potency means the concentration at half of the fitted maximal effect. In a few lines: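 GH3.TRE-Luc rat pituitary cells dosed after 4 hr plating, co-stimulated with T3 at 1 nM final, incubated 23.5 h at 37 C. Viability measured in the same wells by CellTiter-Fluor fluorescence after 30 min further at 37 C.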

A short description of experiment [8]: qHTS assay to identify small molecule antagonists of the thyroid receptor (TR) signaling pathway (AID 743065). Further: nearly all actives have a fitted effect of over 55% in size. Further: potency means the concentration at half of the fitted maximal effect. In a few lines:
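Antagonism measured as loss of luciferase signal in GH3 cells stably carrying a TRE-luciferase reporter, co-treated with compound and T3 (1 nM final) for 23.5 h at 37 C. Viability was read in the same well by CellTiter-Fluor.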

Experiment [9] deals with thyroid hormone receptor (rat, GH3 cells). As to the kind of experiment: qHTS assay to identify small molecule agonists of the thyroid receptor (TR) signaling pathway (AID 743066; calls by dose curve).
Experiment [10] in a line: qHTS assay to identify small molecule antagonists of the estrogen receptor alpha (ER-alpha) signaling pathway using the BG1 cell line - cell viability counter screen (AID 743081).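 Further: compound given together with 17beta-estradiol as the ER stimulus; nearly all actives have a fitted effect of over 45% in size.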 Further: potency means the concentration at half of the fitted maximal effect.
Experiment [11] concerns the target Aromatase (Homo sapiens) (UniProt P11511). As to the kind of experiment: qHTS assay to identify aromatase inhibitors (AID 743083). Further: nearly all actives have a fitted effect of over 55% in size. Further: potency means the concentration at half of the fitted maximal effect.
A short description of experiment [12]: qHTS assay to identify aromatase inhibitors - cell viability counter screen (AID 743084). Further: potency means the concentration at half of the fitted maximal effect.
Experiment [13] has as its target Estrogen receptor (Homo sapiens) (UniProt P03372). As to the kind of experiment: qHTS assay to identify small molecule antagonists of the estrogen receptor alpha (ER-alpha) signaling pathway (AID 743069; active means well fitted curve in the direction sought with a large enough effect in the signal ratio in the repeat runs, not every such curve was filed as active; inconclusive means weak or mixed curves, or effect the other way; inactive means no such curve, though single readings can be large or run the other way; the % refers to the signal ratio; further: potency means the concentration at half of the fitted maximal effect). In a few lines: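 Antagonist mode: compounds in DMSO were co-added with 17beta-estradiol to ER-alpha-bla HEK293 cells (2% charcoal-stripped serum) and left 18 h at 37C. Reporter inhibition was measured as FRET fluorescence after 2 h LiveBLAzer substrate at room temperature.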

The nature of experiment [14]: qHTS assay to identify small molecule antagonists of the estrogen receptor alpha (ER-alpha) signaling pathway - cell viability counter screen (AID 743074; calls by dose curve;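 further: HEK293 cells carrying ER-alpha-UAS-bla reporter stimulated with 17beta-estradiol; nearly all actives have a fitted effect of over 45% in size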; further: potency means the concentration at half of the fitted maximal effect).
Experiment [15] is described as follows: qHTS assay to identify small molecule antagonists of the estrogen receptor alpha (ER-alpha) signaling pathway using the BG1 cell line (AID 743080; calls by dose curve;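 further: BG1 cells stimulated with 17beta-estradiol alongside compound; nearly all actives have a fitted effect of over 25% in size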; further: potency means the concentration at half of the fitted maximal effect). The method in brief:
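BG1-Luc-4E2 cells (endogenous full-length ER-alpha, 4xERE luciferase) hormone-starved 5 days in charcoal-stripped FBS, plated 4,000/well for 24 h, then compound plus 17beta-estradiol for 21.5 h at 37 C; ONE-Glo luminescence read.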

Experiment [16] has as its target Estrogen receptor (Homo sapiens) (UniProt P03372). As to the kind of experiment: qHTS assay to identify small molecule agonists of the estrogen receptor alpha (ER-alpha) signaling pathway (AID 743075; calls by dose curve;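 further: HEK293 GripTite cells with ER-alpha and UAS-driven beta-lactamase reporter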). The settings on record: HEK293 ER-alpha-UAS-bla, beta-lactamase FRET ratio, 18 h; activation: at 70.1 µM (top of the series).
The target is the same in experiment [17]. As to the kind of experiment: qHTS assay to identify small molecule agonists of the estrogen receptor alpha (ER-alpha) signaling pathway using the BG1 cell line (AID 743079). Further: nearly all actives have a fitted effect of over 20% in size. Further: potency means the concentration at half of the fitted maximal effect. The settings on record: BG1Luc4E2 cells, ERE-luciferase agonist, 22 h.
On the % scale 0 is the no-effect control and ±100 the full control effect.

Aromatase (Homo sapiens), sequence (P11511 whole entry, looked up): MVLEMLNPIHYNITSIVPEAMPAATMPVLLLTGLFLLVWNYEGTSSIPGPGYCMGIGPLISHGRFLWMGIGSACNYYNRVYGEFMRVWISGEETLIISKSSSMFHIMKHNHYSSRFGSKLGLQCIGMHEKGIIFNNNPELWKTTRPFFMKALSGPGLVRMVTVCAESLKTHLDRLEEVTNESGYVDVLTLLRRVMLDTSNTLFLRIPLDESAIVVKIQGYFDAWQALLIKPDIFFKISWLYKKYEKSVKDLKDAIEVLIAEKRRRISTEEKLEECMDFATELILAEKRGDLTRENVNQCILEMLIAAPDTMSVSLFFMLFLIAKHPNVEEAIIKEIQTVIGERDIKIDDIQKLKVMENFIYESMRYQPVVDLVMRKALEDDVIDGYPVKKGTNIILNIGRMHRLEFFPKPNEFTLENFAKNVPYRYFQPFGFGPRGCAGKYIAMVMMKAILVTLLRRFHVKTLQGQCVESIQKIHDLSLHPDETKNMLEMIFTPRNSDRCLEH
Estrogen receptor (Homo sapiens), sequence (P03372 whole entry, looked up): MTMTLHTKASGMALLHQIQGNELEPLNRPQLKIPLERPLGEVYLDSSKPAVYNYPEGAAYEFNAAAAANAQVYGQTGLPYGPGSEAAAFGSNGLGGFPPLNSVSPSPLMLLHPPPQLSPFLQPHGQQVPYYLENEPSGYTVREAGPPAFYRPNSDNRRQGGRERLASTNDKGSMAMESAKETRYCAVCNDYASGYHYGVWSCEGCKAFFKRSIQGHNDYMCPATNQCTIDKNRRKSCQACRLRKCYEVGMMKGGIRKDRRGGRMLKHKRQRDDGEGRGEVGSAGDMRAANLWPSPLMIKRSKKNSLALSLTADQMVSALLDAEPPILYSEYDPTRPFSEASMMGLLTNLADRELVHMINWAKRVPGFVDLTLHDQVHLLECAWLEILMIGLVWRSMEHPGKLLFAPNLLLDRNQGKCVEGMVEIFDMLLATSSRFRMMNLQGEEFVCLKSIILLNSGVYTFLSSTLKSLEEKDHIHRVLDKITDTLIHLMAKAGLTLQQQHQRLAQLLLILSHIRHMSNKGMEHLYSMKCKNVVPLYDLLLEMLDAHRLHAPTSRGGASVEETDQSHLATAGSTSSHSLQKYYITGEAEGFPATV

As for `COc1cc(/C=C/C(=O)O[C@H]2CC[C@]34C[C@]35CC[C@]3(C)[C@@H]([C@H](C)CCC=C(C)C)CC[C@@]3(C)[C@@H]5CC[C@H]4C2(C)C)ccc1O`, the Potency entry in experiment [1], in [2], in experiment [3], in experiment [4], in [5] and in experiment [6] was “inactive” each time. Moreover, the Potency entry in experiment [7], in experiment [8], in experiment [9], in [10], in [11] and in [12] was “inactive” each time.

`CCCCCCCC/C=C\CCCCCCCCOCCO`: the Potency was 31.9 µM (active) in experiment [1]; 5.62 µM (active) in experiment [2]; 5.62 µM (active) in experiment [3]; 8.91 µM (active) in experiment [4]; 22.6 µM (active) in [5]; 14.1 µM (active) in [6]. Besides, the Potency in experiment [8] was 11.2 µM (active); in experiment [13], 9 µM [inconclusive] (active); in [14], 56.8 µM (active); in experiment [15], 10 µM (active); in experiment [10] it was 39.8 µM (active); in experiment [11], 35.5 µM (active). The Potency in experiment [12] is 79.4 µM (active). For the same molecule, the Potency entry in experiment [9] was “inactive”.

Regarding `C[C@]12CCC(=O)C=C1CC[C@@H]1[C@@H]2[C@@H](O)C[C@@]2(C)[C@H]1CC[C@]2(O)C(=O)COC(=O)CCC(=O)O`, the Potency entry in experiment [1], in [5], in [6], in experiment [7], in experiment [8] and in experiment [9] was “inactive” in each case. Further, the Potency result in [14], in [16], in experiment [11] and in [12] was “inactive” in each case. The results for the Potency in experiment [2], in experiment [3] and in experiment [4] were 26.6 µM (active), 18.8 µM (active) and 26.6 µM (active), respectively. Besides, the activation in [17] (at 70.3 µM (top of the series)) is 9.99% (inactive).

With `Cc1cc(C2CCCCC2)n(O)c(=O)c1`, the Potency result in experiment [1], in [5], in experiment [6], in experiment [16] and in [10] was “inactive” in each case. In addition, the Potency was 1.43 µM (active) in experiment [2]; 1.14 µM (active) in experiment [3]; 2.54 µM (active) in [4]; 2.54 µM (active) in [7]; 2.27 µM (active) in experiment [8]; 2.88 µM [inhibitor] (active) in [13]. For the same molecule, the Potency in experiment [15] is 9.02 µM (active); in [12], 12.7 µM (active).

Consider `COC(=O)C1=C(C)NC(C)=C(C(=O)OCC(C)C)C1c1ccccc1[N+](=O)[O-]` (centres undefined), for which the Potency result in experiment [1], in experiment [9], in [14], in experiment [16] and in [10] was “inactive” throughout. The Potency was 5.31 µM (active) and 3.86 µM (active) in experiment [2]; 10.6 µM (active) and 4.33 µM (active) in experiment [3]; 8.41 µM (active) and 5.45 µM (active) in [4]; 43.6 µM (active) in experiment [5]; 33.5 µM (active) and 68.6 µM (active) in experiment [7]; 29.8 µM (active) and 54.5 µM (active) in experiment [8]. In addition, the Potency in experiment [13] is 54.9 µM [inconclusive] (active); in experiment [11], 33.5 µM (active) and 61.1 µM (active); in experiment [12], 33.5 µM (active) and 61.1 µM (active).

With `Cc1[nH]nc2c1N=C(c1ccccc1Cl)c1cc([N+](=O)[O-])ccc1N2`, the Potency in [1] was 19.5 µM (active); in experiment [2], 0.386 µM (active); in experiment [3] it was 0.386 µM (active); in experiment [4], 0.486 µM (active); in [5] it was 43.6 µM (active); in experiment [7], 27.3 µM (active). Moreover, the results for the Potency in experiment [8], in experiment [14] and in [10] were 19.3 µM (active), 6.92 µM (active) and 54.5 µM (active), respectively. The Potency entry in experiment [9] was “inactive”.

On to `NNc1nc(-c2ccc(N)cc2)cs1`, for which the Potency result in experiment [1], in [5], in experiment [9], in [14], in experiment [16] and in experiment [15] was “inactive” throughout. Moreover, the Potency in experiment [2] is 17.2 µM (active); in experiment [3] it was 21.7 µM (active); in experiment [4], 10.9 µM (active); in experiment [12], 27.3 µM (active). The activation in experiment [17] (at 70.3 µM (top of the series)) is -1.53% (inactive).

With `CCCCCCCCCCCCCCCC[N+](C)(C)CCN(Cc1ccc(OC)cc1)c1ncccn1`, the Potency result in [1], in experiment [5], in experiment [13], in experiment [16], in experiment [10] and in experiment [12] was “inactive” throughout. Moreover, the Potency in experiment [2] was 1.6 µM (active); in experiment [3], 2.02 µM (active); in experiment [4], 2.27 µM (active); in [7] it was 11.4 µM (active); in experiment [11], 12.7 µM (active). In experiment [17] (at 32.5 µM (top of the series)), the activation is -16.9% (inactive).

Consider `Oc1ccc2cc(SSc3ccc4cc(O)ccc4c3)ccc2c1`, for which the Potency result in experiment [1], in experiment [6], in [9], in experiment [14] and in [10] was “inactive” each time. For the same molecule, the Potency is 24.3 µM (active) in experiment [2]; 19.4 µM (active) and 21.7 µM (active) in experiment [3]; 24.4 µM (active) and 27.3 µM (active) in experiment [4]; “inactive and 61.1 µM (active)” in [7]; 54.5 µM (active) in experiment [12].

Regarding `CN(C)c1ccc(SC#N)cc1`, the Potency entry in experiment [1], in experiment [5], in [9], in experiment [14], in experiment [16] and in experiment [15] was “inactive” throughout. For the same molecule, the Potency entry in experiment [10], in experiment [11] and in experiment [12] was “inactive” each time. Moreover, the Potency in [2] is 27.3 µM (active); in experiment [3], 30.6 µM (active); in experiment [4], 38.6 µM (active); in [17], 61.1 µM (active).

On to `Cc1cc(N)c(S(=O)(=O)O)cc1Cl`, for which the Potency entry in experiment [1], in [2], in experiment [3], in experiment [4], in experiment [5] and in [8] was “inactive” each time. The Potency entry in experiment [9], in [14], in [10], in experiment [11] and in experiment [12] was “inactive” in each case.

For `COc1ccc(CN2CCN(C(c3ccc(F)cc3)c3ccc(F)cc3)CC2)c(OC)c1OC`, the Potency result in [1] and in experiment [11] was “inactive” each time. The Potency in experiment [2] was 3.76 µM (active); in [3], 5.96 µM (active); in experiment [4], 6.68 µM (active); in [5], 23.9 µM (active); in experiment [7], 11.9 µM (active); in [8], 13.3 µM (active). Further, in [14], the Potency is 26.8 µM (active).

Regarding `O=CC=C(c1ccccc1)c1ccccc1`, the Potency entry in [1], in experiment [9], in experiment [16] and in experiment [10] was “inactive” in each case. Moreover, the Potency in [2] is 38.9 µM (active); in experiment [3] it was 27.5 µM (active); in experiment [4], 17.4 µM (active); in experiment [5], 22.1 µM (active); in experiment [7] it was 34.7 µM (active); in experiment [8] it was 13.8 µM (active). Also, the values for the Potency in experiment [13] and in experiment [15] were 27.8 µM [inconclusive] (active) and 69.1 µM (active), respectively. Also, in experiment [17] (at 95 µM (top of the series)), the activation was -5.89% (inactive).

Consider `CCN(CC)CCCC(C)Nc1c2ccc(Cl)cc2nc2ccc(OC)cc12` (centres undefined), for which the Potency result in experiment [1], in experiment [5], in [14], in experiment [11] and in experiment [12] was “inactive” in each case. Further, the Potency was 5.31 µM (active) in experiment [2], 5.96 µM (active) in experiment [3] and 6.68 µM (active) in experiment [4].

On to `CSc1cnc(C)cn1`, for which the Potency entry in experiment [1], in experiment [2], in [3], in experiment [4], in experiment [5] and in [8] was “inactive” each time. Besides, the Potency result in experiment [9], in experiment [13], in [14], in [16], in experiment [15] and in experiment [10] was “inactive” each time. For the same molecule, the Potency entry in [11] and in experiment [12] was “inactive” throughout. The activation in experiment [17] (at 95 µM (top of the series)) is 0.548% (inactive).
